As a reminder, the AC50 is the concentration at which the activity in the assay is half-maximal.

The source made the active and inactive calls. How the source made its calls: active means hit-call score of the fitted dose curve at least 0.9, where 1 is the maximum; inactive means score below 0.9.

Drawing on PubChem BioAssay (EPA / NIEHS), this text covers outcome and AC50 for four compounds.

What all share (conditions): mRNA level, 48 h; actives raise or lower the signal
Read-out in test [1]: Tumor necrosis factor receptor superfamily member 6 (Homo sapiens) (UniProt P25445)
Kind of test: LTEA_HepaRG_FAS: Life Technologies and Expression Analysis (LTEA) Assay for Fas cell surface death receptor (FAS) using HepaRG (AID 2283447). In a few lines: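 Differentiated HepaRG cells in serum-free induction medium were exposed 48 h to 8 half-log concentrations up to 100 uM in 0.5% DMSO, in duplicate. FAS mRNA was measured by qRT-PCR normalised to ACTB, GAPDH and POLR2A; bidirectional fit versus DMSO.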

Read-out in test [2]: Fatty acid synthase (Homo sapiens) (UniProt P49327)
The experiment in a line: LTEA_HepaRG_FASN: Life Technologies and Expression Analysis (LTEA) Assay for Fatty Acid Synthase (FASN) using HepaRG (AID 2283448). In a few lines: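 Differentiated human HepaRG cells were exposed for 48 h in serum-free induction medium to eight half-log concentrations up to 100 uM in 0.5% DMSO, in duplicate. FASN mRNA was quantified by TaqMan qRT-PCR, normalized to ACTB/GAPDH/POLR2A, and fitted bidirectionally against DMSO.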

Read-out in test [3]: Cyclin D2 (CCND2), CCND2 (gene 894)
Kind of test: LTEA_HepaRG_CCND2: Life Technologies and Expression Analysis (LTEA) Assay for Cyclin D2 (CCND2) using HepaRG (AID 2283449).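 Further: CCND2 transcript measured by TaqMan qRT-PCR and normalised to three housekeeping genes.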 In a few lines:
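Chemicals in 0.5% DMSO, eight half-log concentrations from 100 uM top, were applied in duplicate for 48 h to human HepaRG cells in serum-free induction medium. CCND2 mRNA by TaqMan qRT-PCR, normalised to ACTB/GAPDH/POLR2A; bidirectional fit versus DMSO.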

Read-out in test [4]: Cyclin Dependent Kinase Inhibitor 1A (CDKN1A), CDKN1A (gene 1026)
Kind of test: LTEA_HepaRG_CDKN1A: Life Technologies and Expression Analysis (LTEA) Assay for Cyclin Dependent Kinase Inhibitor 1A (CDKN1A) using HepaRG (AID 2283450). An outline of the steps: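 Differentiated human HepaRG cells, pre-cultured 48 h, were exposed in duplicate for 48 h in serum-free induction medium to eight half-log concentrations up to 100 uM (0.5% DMSO). CDKN1A mRNA was measured by qRT-PCR, normalized to ACTB/GAPDH/POLR2A, bidirectionally fitted versus DMSO.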

Read-out in test [5]: Cyclin D1 (CCND1), CCND1 (gene 595)
The experiment in a line: LTEA_HepaRG_CCND1: Life Technologies and Expression Analysis (LTEA) Assay for Cyclin D1 (CCND1) using HepaRG (AID 2283451).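 On AC50: TaqMan qRT-PCR transcript level normalised to ACTB GAPDH and POLR2A housekeeping genes.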 In a few lines: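 Differentiated human HepaRG cells in serum-free induction medium were exposed 48 h to eight half-log concentrations up to 100 uM in 0.5% DMSO; mRNA quantified by TaqMan qRT-PCR, normalized to ACTB, GAPDH, POLR2A, fitted bidirectionally versus DMSO.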

Read-out in test [6]: catalase (CAT), CAT (gene 847)
The experiment in a line: LTEA_HepaRG_CAT: Life Technologies and Expression Analysis (LTEA) Assay for catalase (CAT) using HepaRG (AID 2283452). An outline of the steps:
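HepaRG cells in serum-free induction medium, 0.5% DMSO vehicle, exposed 48 h in duplicate over 8 half-log concentrations from 100 uM. CAT mRNA measured by qRT-PCR, normalized to ACTB, GAPDH, POLR2A; bidirectional fit versus DMSO.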

Read-out in test [7]: flavin-containing dimethylaniline monooxygenases 3 (FMO3), FMO3 (gene 2328)
Kind of test: LTEA_HepaRG_FMO3: Life Technologies and Expression Analysis (LTEA) Assay for flavin-containing dimethylaniline monooxygenases 3 (FMO3) using HepaRG (AID 2283453). In a few lines:
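HepaRG, 48 h exposure, 8-pt half-log series from 100 uM, 0.5% DMSO vehicle, duplicates; FMO3 transcript by Fluidigm TaqMan qRT-PCR, housekeeping-normalized; gain/loss fit vs DMSO.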

Read-out in test [8]: Cytochrome P450 (CYP1A1), CYP1A1 (gene 1543)
The experiment in a line: LTEA_HepaRG_CYP1A1: Life Technologies and Expression Analysis (LTEA) Assay for Cytochrome P450 (CYP1A1) using HepaRG (AID 2283454). An outline of the steps:
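Differentiated HepaRG cells in serum-free induction medium were exposed in duplicate for 48 h to eight half-log concentrations up to 100 uM in 0.5% DMSO. CYP1A1 mRNA was quantified by TaqMan qRT-PCR, normalized to ACTB, GAPDH and POLR2A.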

Read-out in test [9]: CFLAR gene, CFLAR (gene 8837)
The experiment in a line: LTEA_HepaRG_CFLAR: Life Technologies and Expression Analysis (LTEA) Assay for CFLAR gene using HepaRG (AID 2283455). In a few lines: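 Differentiated HepaRG cells in serum-free induction medium were exposed 48 h in duplicate to eight half-log concentrations up to 100 uM in 0.5% DMSO; mRNA measured by TaqMan qRT-PCR, normalized to ACTB, GAPDH, POLR2A; bidirectional fitting versus DMSO.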

Read-out in test [10]: Forkhead box O1 (FOXO1), FOXO1 (gene 2308)
The experiment in a line: LTEA_HepaRG_FOXO1: Life Technologies and Expression Analysis (LTEA) Assay for Forkhead box O1 (FOXO1) using HepaRG (AID 2283456). In a few lines: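 Differentiated HepaRG cells, in serum-free induction medium with 0.5% DMSO, exposed 48 h in duplicate to 8-point half-log series from 100 uM. FOXO1 mRNA measured by TaqMan qRT-PCR, normalized to ACTB, GAPDH, POLR2A; bidirectional fit versus DMSO.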

Read-out in test [11]: growth arrest and DNA damage 45 (GADD45A), GADD45A (gene 1647)
Kind of test: LTEA_HepaRG_GADD45A: Life Technologies and Expression Analysis (LTEA) Assay for growth arrest and DNA damage 45 (GADD45A) using HepaRG (AID 2283458). In a few lines: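 Differentiated HepaRG cells were exposed in duplicate for 48 h in serum-free induction medium to 8-point half-log concentrations up to 100 uM in 0.5% DMSO. GADD45A mRNA was measured by TaqMan qRT-PCR, normalized to ACTB, GAPDH and POLR2A, with bidirectional fitting versus DMSO.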

Read-out in test [12]: Forkhead box O3 (FOXO3), FOXO3 (gene 2309)
Kind of test: LTEA_HepaRG_FOXO3: Life Technologies and Expression Analysis (LTEA) Assay for Forkhead box O3 (FOXO3) using HepaRG (AID 2283459). An outline of the steps:
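Differentiated human HepaRG cells, 48 h post-plating, exposed in duplicate for 48 h in serum-free induction medium; 8-point half-log series from 100 uM in 0.5% DMSO. FOXO3 mRNA by TaqMan qRT-PCR, normalized to ACTB/GAPDH/POLR2A; bidirectional fit versus DMSO.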

Read-out in test [13]: ABC Transporter (ABCB1), ABCB1 (gene 5243)
The experiment in a line: LTEA_HepaRG_ABCB1: Life Technologies and Expression Analysis (LTEA) Assay for ABC Transporter (ABCB1) using HepaRG (AID 2283460). An outline of the steps: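 HepaRG cells exposed in duplicate for 48 h in serum-free induction medium to eight half-log concentrations up to 100 uM in 0.5% DMSO. ABCB1 mRNA quantified by qRT-PCR, normalised to ACTB, GAPDH and POLR2A; fitted bidirectionally versus DMSO.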

Read-out in test [14]: growth arrest and DNA damage 45 (GADD45B), GADD45B (gene 4616)
The experiment in a line: LTEA_HepaRG_GADD45B: Life Technologies and Expression Analysis (LTEA) Assay for growth arrest and DNA damage 45 (GADD45B) using HepaRG (AID 2283461). An outline of the steps: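 Differentiated HepaRG cells, plated 48 h then switched to serum-free induction medium, were exposed 48 h in duplicate to eight half-log concentrations from 100 uM in 0.5% DMSO; mRNA quantified by qRT-PCR, normalized to ACTB/GAPDH/POLR2A, bidirectional fit versus DMSO.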

Read-out in test [15]: ABC Transporter (ABCC3), ABCC3 (gene 8714)
Kind of test: LTEA_HepaRG_ABCC3: Life Technologies and Expression Analysis (LTEA) Assay for ABC Transporter (ABCC3) using HepaRG (AID 2283462). In a few lines:
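HepaRG cells in serum-free induction medium were exposed for 48 h in duplicate to 8-point half-log concentrations topping at 100 uM in 0.5% DMSO. ABCC3 mRNA was measured by qRT-PCR normalized to ACTB, GAPDH and POLR2A, with bidirectional fitting versus DMSO.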

Read-out in test [16]: ABC Transporter (ABCB11), ABCB11 (gene 8647)
The experiment in a line: LTEA_HepaRG_ABCB11: Life Technologies and Expression Analysis (LTEA) Assay for ABC Transporter (ABCB11) using HepaRG (AID 2283463). In a few lines:
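Differentiated human HepaRG cells in serum-free induction medium, dosed in duplicate for 48 h. Eight-point half-log series from 100 uM in 0.5% DMSO; ABCB11 mRNA by qRT-PCR, normalized to ACTB, GAPDH, POLR2A, fitted bidirectionally versus DMSO.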

Read-out in test [17]: ABC Transporter (ABCC2), ABCC2 (gene 1244)
The experiment in a line: LTEA_HepaRG_ABCC2: Life Technologies and Expression Analysis (LTEA) Assay for ABC Transporter (ABCC2) using HepaRG (AID 2283464). In a few lines: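 HepaRG cells were plated 48 h, switched to serum-free induction medium, then exposed in duplicate for 48 h to 8 concentrations (top 100 uM, half-log steps, 0.5% DMSO). ABCC2 mRNA was measured by qRT-PCR normalized to ACTB/GAPDH/POLR2A; bidirectional fitting versus DMSO.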

Read-out in test [18]: Broad substrate specificity ATP-binding cassette transporter ABCG2 (Homo sapiens) (UniProt Q9UNQ0)
Kind of test: LTEA_HepaRG_ABCG2: Life Technologies and Expression Analysis (LTEA) Assay for ABC Transporter (ABCG2) using HepaRG (AID 2283465). In a few lines:
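Differentiated HepaRG cells were exposed for 48 h in serum-free induction medium to 8 half-log concentrations, top 100 uM, in 0.5% DMSO. ABCG2 mRNA was measured by qRT-PCR, normalized to ACTB, GAPDH and POLR2A, with bidirectional fitting versus DMSO.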

Chain of Fatty acid synthase (Homo sapiens) (P49327 whole entry, looked up): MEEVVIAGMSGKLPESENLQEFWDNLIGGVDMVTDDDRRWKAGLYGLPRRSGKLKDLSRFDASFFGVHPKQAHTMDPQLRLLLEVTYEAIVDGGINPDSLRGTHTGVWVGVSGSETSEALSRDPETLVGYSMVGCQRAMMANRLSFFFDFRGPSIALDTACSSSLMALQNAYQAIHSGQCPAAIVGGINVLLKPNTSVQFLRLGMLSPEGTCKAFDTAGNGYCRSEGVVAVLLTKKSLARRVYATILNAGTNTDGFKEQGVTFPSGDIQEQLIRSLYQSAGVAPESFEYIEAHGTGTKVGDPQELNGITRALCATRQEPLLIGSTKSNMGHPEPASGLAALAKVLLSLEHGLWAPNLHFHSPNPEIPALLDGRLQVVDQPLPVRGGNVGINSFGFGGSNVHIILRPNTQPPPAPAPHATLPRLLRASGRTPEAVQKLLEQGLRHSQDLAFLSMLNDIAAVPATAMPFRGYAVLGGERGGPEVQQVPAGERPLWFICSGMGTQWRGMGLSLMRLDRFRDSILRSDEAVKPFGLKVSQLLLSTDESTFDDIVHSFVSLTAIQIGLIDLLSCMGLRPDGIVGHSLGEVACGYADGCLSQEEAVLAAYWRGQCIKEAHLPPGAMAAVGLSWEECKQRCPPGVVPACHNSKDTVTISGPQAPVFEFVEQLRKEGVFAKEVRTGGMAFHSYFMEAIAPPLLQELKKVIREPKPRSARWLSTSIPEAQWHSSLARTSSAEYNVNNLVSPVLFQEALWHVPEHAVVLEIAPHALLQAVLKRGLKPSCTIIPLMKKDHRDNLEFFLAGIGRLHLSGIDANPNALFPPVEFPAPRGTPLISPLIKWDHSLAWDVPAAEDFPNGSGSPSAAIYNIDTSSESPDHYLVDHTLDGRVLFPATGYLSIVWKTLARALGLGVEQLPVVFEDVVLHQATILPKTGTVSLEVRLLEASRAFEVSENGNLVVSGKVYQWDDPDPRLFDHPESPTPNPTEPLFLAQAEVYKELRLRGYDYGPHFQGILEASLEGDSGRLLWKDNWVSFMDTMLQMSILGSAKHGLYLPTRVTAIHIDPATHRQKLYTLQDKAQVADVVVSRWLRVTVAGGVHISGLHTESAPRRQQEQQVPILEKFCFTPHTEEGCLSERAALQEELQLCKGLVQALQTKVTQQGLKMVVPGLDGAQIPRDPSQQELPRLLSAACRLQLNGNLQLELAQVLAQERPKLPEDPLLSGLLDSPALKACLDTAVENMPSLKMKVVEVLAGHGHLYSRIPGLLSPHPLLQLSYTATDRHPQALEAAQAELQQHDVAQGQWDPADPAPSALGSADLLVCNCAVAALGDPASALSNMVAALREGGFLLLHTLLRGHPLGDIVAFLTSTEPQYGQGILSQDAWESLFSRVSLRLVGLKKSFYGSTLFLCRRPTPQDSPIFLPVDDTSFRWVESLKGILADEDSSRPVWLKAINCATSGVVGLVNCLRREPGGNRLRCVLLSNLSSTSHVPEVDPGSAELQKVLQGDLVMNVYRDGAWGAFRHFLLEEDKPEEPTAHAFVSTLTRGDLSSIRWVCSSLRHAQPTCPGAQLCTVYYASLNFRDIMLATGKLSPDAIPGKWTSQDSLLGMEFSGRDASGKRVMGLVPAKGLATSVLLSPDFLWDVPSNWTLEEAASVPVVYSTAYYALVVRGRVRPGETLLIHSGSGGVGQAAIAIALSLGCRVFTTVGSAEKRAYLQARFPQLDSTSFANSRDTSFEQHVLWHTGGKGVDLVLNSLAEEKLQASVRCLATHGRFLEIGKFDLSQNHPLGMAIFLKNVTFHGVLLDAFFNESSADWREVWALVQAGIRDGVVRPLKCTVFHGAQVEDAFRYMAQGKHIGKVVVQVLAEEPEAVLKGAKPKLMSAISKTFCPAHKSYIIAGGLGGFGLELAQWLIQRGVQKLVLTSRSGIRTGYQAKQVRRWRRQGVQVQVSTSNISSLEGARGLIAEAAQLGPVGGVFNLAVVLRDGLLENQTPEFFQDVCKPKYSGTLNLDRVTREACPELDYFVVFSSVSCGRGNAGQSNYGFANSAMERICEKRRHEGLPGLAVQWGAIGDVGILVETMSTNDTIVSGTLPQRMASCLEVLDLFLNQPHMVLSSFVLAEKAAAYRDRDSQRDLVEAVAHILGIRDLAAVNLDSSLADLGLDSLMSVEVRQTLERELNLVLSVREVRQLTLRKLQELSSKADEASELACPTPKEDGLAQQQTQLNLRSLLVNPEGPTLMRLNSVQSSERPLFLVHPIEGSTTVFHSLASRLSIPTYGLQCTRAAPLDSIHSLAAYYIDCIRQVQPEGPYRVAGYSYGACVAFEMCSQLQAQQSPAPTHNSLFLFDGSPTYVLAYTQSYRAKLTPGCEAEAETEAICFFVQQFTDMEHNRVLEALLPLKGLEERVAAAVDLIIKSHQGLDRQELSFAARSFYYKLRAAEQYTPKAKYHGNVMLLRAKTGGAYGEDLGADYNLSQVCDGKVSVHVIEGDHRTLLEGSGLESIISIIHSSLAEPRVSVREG
Chain of Broad substrate specificity ATP-binding cassette transporter ABCG2 (Homo sapiens) (Q9UNQ0 whole entry, looked up): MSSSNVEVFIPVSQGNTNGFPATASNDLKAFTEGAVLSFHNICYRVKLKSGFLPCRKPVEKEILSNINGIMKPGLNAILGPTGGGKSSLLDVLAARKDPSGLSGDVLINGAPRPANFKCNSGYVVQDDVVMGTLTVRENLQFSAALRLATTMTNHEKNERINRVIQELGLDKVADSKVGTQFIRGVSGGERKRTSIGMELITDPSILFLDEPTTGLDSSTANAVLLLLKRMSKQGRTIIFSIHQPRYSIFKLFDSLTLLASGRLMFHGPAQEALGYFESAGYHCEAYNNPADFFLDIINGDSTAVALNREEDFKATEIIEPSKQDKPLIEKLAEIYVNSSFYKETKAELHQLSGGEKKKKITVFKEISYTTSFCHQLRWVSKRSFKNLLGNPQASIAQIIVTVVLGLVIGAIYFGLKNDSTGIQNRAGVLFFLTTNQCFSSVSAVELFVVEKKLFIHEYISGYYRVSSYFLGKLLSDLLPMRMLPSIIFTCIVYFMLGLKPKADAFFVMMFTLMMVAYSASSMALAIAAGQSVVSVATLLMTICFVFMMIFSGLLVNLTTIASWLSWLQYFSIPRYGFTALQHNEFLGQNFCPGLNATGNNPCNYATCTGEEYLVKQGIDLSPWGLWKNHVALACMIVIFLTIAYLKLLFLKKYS

Take `CCOP(=S)(OCC)SCCSCC`: the result in test [1], in test [2], in test [3], in test [4], in test [5] and in test [6] was inactive. In addition, the compound was classed as inactive in test [7], in [8], in test [9], in test [10], in test [11] and in test [12]. Besides, the compound was called inactive in test [14], in [15], in [16], in test [17] and in test [18]. In [13], the AC50 was 0.0511 µM (active).
Take `CC[C@H](C)[C@H]1O[C@]2(C=C[C@@H]1C)C[C@@H]1C[C@@H](C/C=C(\C)[C@@H](O[C@H]3C[C@H](OC)[C@@H](O[C@H]4C[C@H](OC)[C@@H](NC)[C@H](C)O4)[C@H](C)O3)[C@@H](C)/C=C/C=C3\CO[C@@H]4[C@H](O)C(C)=C[C@@H](C(=O)O1)[C@]34O)O2`: the AC50 was 16.4 µM (active) in test [2]; 87.5 µM (active) in [5]; 12.7 µM (active) in test [6]; 15.5 µM (active) in [7]; 13.4 µM (active) in test [8]; 16.9 µM (active) in test [9]. The AC50 in [10] was 27.9 µM (active); in test [13] it was 23 µM (active); in test [14], 50 µM (active); in test [15], 31.6 µM (active); in test [16] it was 39.6 µM (active); in [17] it was 13.3 µM (active). Further, in test [18], the AC50 was 14.4 µM (active). In addition, the result in [3], in test [4], in test [11] and in test [12] was inactive.
Turning to `CCc1cccc(CC)c1N(COC)C(=O)CCl`, the outcome in [2], in test [3], in [4], in test [5], in [6] and in [7] was inactive. The outcome in test [9], in test [10], in test [11], in [12], in test [13] and in test [14] was inactive. For the same compound, the compound was called inactive in test [15], in [16], in test [17] and in test [18]. Besides, in test [8], the AC50 is 50 µM (active).
As to `CCOP(=O)(SC(C)CC)N1CCSC1=O` (centres undefined), the compound was classed as inactive in test [1], in test [2], in [4], in test [5], in test [6] and in test [7]. Besides, the compound was called inactive in test [8], in test [9], in test [10], in test [11], in [12] and in test [13]. Besides, the call in [14], in test [15], in [16] and in [18] was inactive. Further, the AC50 in test [17] is 27.1 µM (active).
